Results taken from PubChem BioAssay (NCATS).
Values without a mark were called inactive. Records with an inconclusive call do not appear. A call without a number means that no potency is given here. Calls of active or inactive are those of the source. Unless noted, the call rests on the fitted dose curve; in most records, active means well fitted curve in the direction sought with a large enough effect; inconclusive means small, poorly fitted or top-dose-only effect, or another doubt; inactive means no such curve, though single readings can be large; an effect the other way counts as inactive or inconclusive.

Assays:
[1] = Confirmation and Secondary Assay for Modulators of Hemoglobin Beta Chain Splicing at IVS2 654 locus (AID 910);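 further: HeLa cells stably carrying EGFP split by mutant beta-globin IVS2-654 intron; per-well total GFP intensity by laser scanning cytometry after 2-day treatment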
How it was run: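 Readout: per-well total peak green fluorescence (488 nm ex, 500–520 nm em) from objects 5–250 µm, reflecting correct splicing of an EGFP-654 reporter. Compounds were applied for 2 days at 37 °C to overnight-plated HeLa EGFP-654 cells; controls were DMSO and 500 nM IVS2-654 PNA.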

[2] = Confirmation and Secondary Assay for Modulators of Hemoglobin Beta Chain Splicing at IVS2 705 locus (AID 930);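 further: HeLa cells stably expressing the EGFP-705 splicing reporter; GFP fluorescence per well restored by corrected splicing of the IVS2-705 intron in EGFP; series mostly up to about 46 µM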
How it was run: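 HeLa EGFP-705 reporter; 500 cells/well, o/n 37C 5% CO2; cpd 2 d; 488 ex/500-520 em laser scan; total peak GFP intensity/well. Ref: 500 nM […] antisense PNA.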

[3] = molecular target: N-terminal Xaa-Pro-Lys N-methyltransferase 1 (Homo sapiens) (UniProt Q9BV86); assay: Confirmatory qHTS for Inhibitors of N-terminal methyltransferase 1 (NTMT1): MTaseGlo Assay (AID 1645874); conditions: NTMT1 enzyme, MTase-Glo SAH luminescence; further: potency means the concentration at half of the fitted maximal effect; nearly all actives have a fitted effect of over 65% in size
N-terminal Xaa-Pro-Lys N-methyltransferase 1 (Homo sapiens), sequence (Q9BV86 whole entry, looked up): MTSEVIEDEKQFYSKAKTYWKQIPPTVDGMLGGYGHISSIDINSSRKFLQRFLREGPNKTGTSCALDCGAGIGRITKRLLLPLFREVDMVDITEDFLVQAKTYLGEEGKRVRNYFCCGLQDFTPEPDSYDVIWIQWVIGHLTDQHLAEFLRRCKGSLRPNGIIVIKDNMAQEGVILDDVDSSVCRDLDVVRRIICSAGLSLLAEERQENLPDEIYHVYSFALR
How it was run: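 Room-temperature NTMT1 reaction, 30 min, with 100 uM SAM and 1 uM SPKRIA substrate; enzyme 125 nM. Read-out: MTase-Glo luminescence, normalized to no-enzyme and DMSO controls.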

[4] = molecular target: Calcium and integrin-binding protein 1 (Homo sapiens) (UniProt Q99828); assay: Confirmatory qHTS for Identification of Calcium Integrin Binding Protein 1 (CIB1) Competitor (AID 1508617); conditions: CIB1 binding competition assay, biochemical qHTS; further: potency means the concentration at half of the fitted maximal effect; nearly all actives have a fitted effect of over 65% in size
Calcium and integrin-binding protein 1 (Homo sapiens), sequence (Q99828 whole entry, looked up): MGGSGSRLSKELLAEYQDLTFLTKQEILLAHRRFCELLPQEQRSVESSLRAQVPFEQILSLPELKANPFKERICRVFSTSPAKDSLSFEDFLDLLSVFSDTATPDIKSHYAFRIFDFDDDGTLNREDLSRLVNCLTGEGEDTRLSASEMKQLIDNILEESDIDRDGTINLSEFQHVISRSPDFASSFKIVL
How it was run: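 Binding competition between test compounds and fluorescent alphaIIb peptide for 1 uM CIB1-GST is monitored by FP at 480/540 nm. Final compound range is up to 114 uM; unlabeled peptide serves as reference competitor.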

[5] = molecular target: Luciferin 4-monooxygenase (Photinus pyralis) (UniProt P08659); assay: Biochemical firefly luciferase enzyme assay for NPC (AID 624030);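 further: purified P. pyralis luciferase at 10 nM with luciferin and ATP substrate; series mostly up to about 59 µM; nearly all actives have a fitted effect of over 70% in size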
Luciferin 4-monooxygenase (Photinus pyralis), sequence (P08659 whole entry, looked up): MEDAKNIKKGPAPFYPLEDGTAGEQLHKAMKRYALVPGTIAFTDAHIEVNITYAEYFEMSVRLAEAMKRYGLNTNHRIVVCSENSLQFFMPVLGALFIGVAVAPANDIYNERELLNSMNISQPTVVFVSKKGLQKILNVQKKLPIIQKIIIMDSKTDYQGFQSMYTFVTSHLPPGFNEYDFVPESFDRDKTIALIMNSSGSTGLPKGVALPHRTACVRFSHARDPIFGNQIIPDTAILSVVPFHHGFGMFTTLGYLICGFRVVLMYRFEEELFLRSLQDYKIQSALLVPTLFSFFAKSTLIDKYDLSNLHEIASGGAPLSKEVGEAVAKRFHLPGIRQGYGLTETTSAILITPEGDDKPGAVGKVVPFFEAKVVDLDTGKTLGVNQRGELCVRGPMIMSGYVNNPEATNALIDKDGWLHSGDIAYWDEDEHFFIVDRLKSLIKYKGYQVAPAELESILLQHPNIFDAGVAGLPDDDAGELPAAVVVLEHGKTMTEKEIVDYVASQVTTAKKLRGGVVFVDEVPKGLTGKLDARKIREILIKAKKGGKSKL
How it was run: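 Direct inhibition of firefly luciferase enzyme (10 nM final, 50 mM Tris Acetate) assessed by luminescence within 5 minutes. Percent activity scaled between DMSO and PTC124 positive control, with concentration-effect curves classified by fit quality and response.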

[6] = Viability counterscreen for agonist of constitutive androstane receptor (CAR) against the NCATS DSHEA and TCM libraries (AID 1794838);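 further: cells exposed to compound for 24 h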
How it was run: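 In agonist mode, PK11195 is added at 0.75 uM final to HepG2-CYP2B6-hCAR cells dosed with test substances. Cultures incubate 24 h at 37C before a protease-based fluorogenic viability readout.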

[7] = molecular target: Nuclear receptor subfamily 1 group I member 3 (Homo sapiens) (UniProt Q14994); assay: Primary qHTS for agonist of constitutive androstane receptor (CAR) against the NCATS DSHEA and TCM libraries (AID 1794839);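 further: HepG2 cells expressing human CAR with a CYP2B6 reporter plus PK11195 antagonist; luciferase reporter luminescence read with ONE-Glo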
Nuclear receptor subfamily 1 group I member 3 (Homo sapiens), sequence (Q14994 whole entry, looked up): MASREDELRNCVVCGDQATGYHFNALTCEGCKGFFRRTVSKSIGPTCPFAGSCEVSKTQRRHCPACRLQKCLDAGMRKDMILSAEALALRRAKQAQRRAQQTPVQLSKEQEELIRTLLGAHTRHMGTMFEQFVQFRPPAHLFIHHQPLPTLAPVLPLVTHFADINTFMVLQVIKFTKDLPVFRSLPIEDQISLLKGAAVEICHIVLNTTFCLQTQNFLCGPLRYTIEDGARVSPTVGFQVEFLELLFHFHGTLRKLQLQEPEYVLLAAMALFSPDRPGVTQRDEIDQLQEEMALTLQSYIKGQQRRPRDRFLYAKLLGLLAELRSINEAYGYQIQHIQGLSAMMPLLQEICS
How it was run: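 Cells stably carrying hCAR and a CYP2B6 reporter (HepG2 background) are seeded and allowed 5 h to adhere. Substances at multiple concentrations are added alongside 0.75 µM PK11195, and luciferase signal is measured after 24 h.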

[8] = HepG2 viability counterscreen (readout 2: ATP content) against the NCATS DSHEA and TCM libraries (AID 1794840);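 further: HepG2 cells exposed to substances for about 24 h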
How it was run: (§1)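 Cytotoxicity was assessed in HepG2 cells plated at 1,000 cells/well and exposed for about 24 hours to a concentration series. Protease activity and ATP content were measured sequentially in each well.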

[9] = HepG2 viability counterscreen (readout 1: protease activity) against the NCATS DSHEA and TCM libraries (AID 1794841);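 further: cells exposed to compounds for about 24 h before the protease read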
How it was run: as §1

[10] = molecular target: Cytochrome P450 3A4 (Homo sapiens) (UniProt P08684); assay: qHTS for inhibitors of CYP3A4 against the NCATS DSHEA and TCM libraries (AID 1919971);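 further: inhibition lowers luminescence from luciferin made by CYP3A4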
Cytochrome P450 3A4 (Homo sapiens), sequence (P08684 whole entry, looked up, canonical isoform): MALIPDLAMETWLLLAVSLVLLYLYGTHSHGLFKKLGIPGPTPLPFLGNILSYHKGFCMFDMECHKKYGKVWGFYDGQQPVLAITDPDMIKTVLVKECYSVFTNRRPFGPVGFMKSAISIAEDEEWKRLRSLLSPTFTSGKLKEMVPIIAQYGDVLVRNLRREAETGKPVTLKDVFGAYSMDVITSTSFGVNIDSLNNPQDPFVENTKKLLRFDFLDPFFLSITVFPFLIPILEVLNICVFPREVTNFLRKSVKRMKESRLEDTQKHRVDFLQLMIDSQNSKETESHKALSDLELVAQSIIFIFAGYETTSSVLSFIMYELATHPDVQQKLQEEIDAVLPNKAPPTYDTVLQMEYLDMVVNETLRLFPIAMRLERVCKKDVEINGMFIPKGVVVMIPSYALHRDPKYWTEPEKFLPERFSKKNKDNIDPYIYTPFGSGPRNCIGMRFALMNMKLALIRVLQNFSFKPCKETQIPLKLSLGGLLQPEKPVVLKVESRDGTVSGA
How it was run: (§2)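 Concentration-response screening with isoform-matched pro-luciferin substrates. The CYP reaction was initiated by NADPH regenerating solution and ran 30-45 min in darkness at room temperature.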

[11] = molecular target: Cytochrome P450 2D6 (Homo sapiens) (UniProt P10635); assay: qHTS for inhibitors of CYP2D6 against the NCATS DSHEA and TCM libraries (AID 1919972)
Cytochrome P450 2D6 (Homo sapiens), sequence (P10635 whole entry, looked up): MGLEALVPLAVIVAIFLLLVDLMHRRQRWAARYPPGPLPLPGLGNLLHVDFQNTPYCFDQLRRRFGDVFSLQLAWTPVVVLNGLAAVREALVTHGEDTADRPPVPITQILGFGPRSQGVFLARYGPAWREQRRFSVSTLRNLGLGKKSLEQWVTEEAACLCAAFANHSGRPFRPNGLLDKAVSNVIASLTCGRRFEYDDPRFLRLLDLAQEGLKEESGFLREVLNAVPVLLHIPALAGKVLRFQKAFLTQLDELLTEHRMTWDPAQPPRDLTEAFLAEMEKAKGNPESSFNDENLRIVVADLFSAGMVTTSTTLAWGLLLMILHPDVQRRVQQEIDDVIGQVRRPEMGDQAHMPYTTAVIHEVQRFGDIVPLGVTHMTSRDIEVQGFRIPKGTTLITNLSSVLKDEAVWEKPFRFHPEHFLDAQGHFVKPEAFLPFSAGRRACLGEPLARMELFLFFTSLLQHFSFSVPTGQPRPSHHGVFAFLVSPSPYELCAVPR
How it was run: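 CYP2D6 enzyme with pro-luciferin substrate in manufacturer buffer (typically 100 mM KPO4), preincubated 15 min RT with substances (most at 19.5 nM upward); NADPH regeneration system (1x) started 30–45 min RT reaction; P450-Glo luminescence read after 30 min; quinidine as intraplate control.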

[12] = molecular target: Cytochrome P450 2C9 (Homo sapiens) (UniProt P11712); assay: qHTS for inhibitors of CYP2C9 against the NCATS DSHEA and TCM libraries (AID 1919973);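 further: luminogenic pro-luciferin CYP2C9 substrate turned into luciferin with NADPH regeneration; series mostly up to about 34 µM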
Cytochrome P450 2C9 (Homo sapiens), sequence (P11712 whole entry, looked up): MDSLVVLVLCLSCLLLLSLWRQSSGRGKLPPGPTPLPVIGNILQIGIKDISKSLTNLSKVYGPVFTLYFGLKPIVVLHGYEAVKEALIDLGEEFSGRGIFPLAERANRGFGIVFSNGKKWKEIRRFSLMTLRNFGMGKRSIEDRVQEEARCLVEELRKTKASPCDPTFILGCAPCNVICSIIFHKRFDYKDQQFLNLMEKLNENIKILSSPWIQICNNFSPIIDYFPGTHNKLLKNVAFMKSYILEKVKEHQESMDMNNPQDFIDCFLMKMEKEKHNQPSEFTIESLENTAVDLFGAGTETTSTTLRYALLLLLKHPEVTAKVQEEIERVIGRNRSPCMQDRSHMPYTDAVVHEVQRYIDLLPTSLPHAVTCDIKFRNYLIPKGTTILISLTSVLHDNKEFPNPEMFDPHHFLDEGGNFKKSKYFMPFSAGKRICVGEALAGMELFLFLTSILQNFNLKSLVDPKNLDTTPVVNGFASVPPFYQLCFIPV
How it was run: as §2

[13] = molecular target: Cytochrome P450 2C19 (Homo sapiens) (UniProt P33261); assay: qHTS for inhibitors of CYP2C19 against the NCATS DSHEA and TCM libraries (AID 1919974); conditions: CYP2C19 enzyme inhibition, luminescence qHTS;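 further: luminescence from luciferin released by CYP2C19 oxidation of a pro-luciferin substrate; potency means the concentration at half of the fitted maximal effect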
Cytochrome P450 2C19 (Homo sapiens), sequence (P33261 whole entry, looked up): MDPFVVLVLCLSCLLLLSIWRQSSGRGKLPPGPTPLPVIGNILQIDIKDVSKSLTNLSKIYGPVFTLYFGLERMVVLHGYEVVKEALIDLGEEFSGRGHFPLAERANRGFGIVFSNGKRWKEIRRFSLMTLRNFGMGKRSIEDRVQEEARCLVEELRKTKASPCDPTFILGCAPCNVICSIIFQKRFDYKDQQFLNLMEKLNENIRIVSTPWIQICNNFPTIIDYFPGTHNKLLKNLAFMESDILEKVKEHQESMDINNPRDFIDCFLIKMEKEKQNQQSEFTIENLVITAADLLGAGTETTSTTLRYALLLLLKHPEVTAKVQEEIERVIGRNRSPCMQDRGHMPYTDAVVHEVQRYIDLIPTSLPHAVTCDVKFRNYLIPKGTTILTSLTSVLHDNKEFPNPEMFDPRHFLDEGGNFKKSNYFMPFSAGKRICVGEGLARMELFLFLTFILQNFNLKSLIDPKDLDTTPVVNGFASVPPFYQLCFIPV
How it was run: as §2

[14] = KB-3-1 P-gp reporter qHTS against the NCATS DSHEA and TCM libraries (AID 1919975)
How it was run: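 72 h exposure of KB-3-1 cells (DMEM, 10% FBS) to DSHEA/TCM samples, concentration-response; cell viability measured as CellTiter-Glo luminescence after 30 min at room temperature.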

[15] = molecular target: Cytochrome P450 1A2 (Homo sapiens) (UniProt P05177); assay: qHTS for inhibitors of CYPIA2 against the NCATS DSHEA and TCM libraries (AID 1919976); further: potency means the concentration at half of the fitted maximal effect
Cytochrome P450 1A2 (Homo sapiens), sequence (P05177 whole entry, looked up): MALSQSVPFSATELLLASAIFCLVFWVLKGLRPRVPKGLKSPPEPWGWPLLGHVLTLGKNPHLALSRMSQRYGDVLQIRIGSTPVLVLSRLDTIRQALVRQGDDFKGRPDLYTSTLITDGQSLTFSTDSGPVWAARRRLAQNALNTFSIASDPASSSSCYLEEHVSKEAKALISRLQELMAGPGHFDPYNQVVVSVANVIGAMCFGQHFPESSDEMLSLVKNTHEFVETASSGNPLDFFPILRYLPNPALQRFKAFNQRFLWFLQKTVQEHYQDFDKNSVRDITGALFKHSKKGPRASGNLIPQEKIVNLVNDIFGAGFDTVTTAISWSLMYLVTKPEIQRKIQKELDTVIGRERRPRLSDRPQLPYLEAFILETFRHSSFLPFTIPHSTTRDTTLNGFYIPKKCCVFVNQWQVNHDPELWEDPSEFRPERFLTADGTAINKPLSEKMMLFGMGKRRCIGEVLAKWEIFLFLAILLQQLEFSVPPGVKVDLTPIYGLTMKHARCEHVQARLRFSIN
How it was run: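 Enzyme and pro-luciferin substrate, or substrate alone as no-enzyme background, are pre-incubated with test samples for 15 min at room temperature. NADPH regeneration system (1x final) initiates a 30-45 min dark reaction; luciferase detection reagent follows before luminescence reading.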

[16] = qHTS Counterscreen for compound interference against the NCATS DSHEA and TCM libraries (AID 1919978); conditions: firefly luciferase detection reagent interference, luminescence
How it was run: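 Read-out is luminescence after 30 min at RT with luciferin detection reagent. Before that, compounds (19.5 nM to 39.8 uM final) sat 15 min at RT with 1 uM D-luciferin or 100 mM potassium phosphate buffer. PTC124 served as intraplate control.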

[17] = Dual reporter qHTS for agonist of Pregnane X Receptor (hPXR) against the NCATS DSHEA and TCM libraries: Fluorescence readout (AID 1920058)
How it was run: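 Cells were plated at 2000 per well and allowed to attach for 5 h. Test substances were pinned in and incubated roughly 24 h. CellTiter-Fluor was then added and fluorescence measured after 1 h.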

[18] = qHTS Assay for Identification of Small Molecule Agonists for Hypoxia Response Element Signaling Pathway (AID 914; active means well fitted activation curve with a large enough effect in the signal ratio, with a control signal flat, not every such curve was filed as active; the % refers to the signal ratio); conditions: ME-180 (cervical carcinoma) HRE-bla reporter, beta-lactamase ratio, CoCl2, 17 h; activation: hits give high values
How it was run: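 Read-out: CCF4 FRET ratio of 460nm to 530nm emission (excitation 405nm) after 2.5 hours at room temperature, taken from HRE-bla ME-180 cells that had been exposed to compound and EC50 CoCl2 for 17 hours.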

[19] = Confirmatory screen GU Rhodamine qHTS for Zika virus inhibitors qHTS (AID 1347157); further: potency means the concentration at half of the fitted maximal effect; nearly all actives have a fitted effect of over 70% in size
How it was run: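 In dose–response format, inhibition of unlinked protease (25 nM) was measured with 1.5 microM bis-peptide Rhodamine110 substrate. Aprotinin served as the intraplate control.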

[20] = Confirmatory screen NINDS Rhodamine qHTS for Zika virus inhibitors (AID 1347161); further: potency means the concentration at half of the fitted maximal effect; nearly all actives have a fitted effect of over 60% in size
How it was run: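 Enzyme (25 nM, linked NS2B-NS3) was preincubated 15 min with compound in 10 mM Tris-HCl pH 8.0, 0.01% Tween 20. Rhodamine110 substrate (1.5 microM) was then added and fluorescence read at start and after 15 min.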

CC1CCCC(=O)CCC/C=C/c2cc(O)cc(O)c2C(=O)O1 (stereo not given)
Potency [1]: inactive
outcome [2]: inactive
Potency [3]: 15.8 µM (active)

C=C1[C@@H](C)[C@H]2[C@H](Cc3ccccc3)NC(=O)[C@]23OC(=O)/C=C/C(=O)CCC[C@@H](C)C/C=C/[C@H]3[C@@H]1O
Potency [4]: 10 µM (active)

O=C(CC1NCCC[C@H]1O)Cn1cnc2cc(Br)c(Cl)cc2c1=O (stereo not given in full)
Potency [5]: inactive

C=C(CO)C(=O)O[C@H]1CC(=C)[C@@H]2C[C@H](O)C(=C)[C@@H]2[C@H]2OC(=O)C(=C)[C@@H]21
outcome [6]: inactive
outcome [7]: inactive
outcome [8]: inactive
outcome [9]: inactive
outcome [10]: inactive
outcome [11]: inactive
outcome [12]: inactive
Potency [13]: 2.24 µM (active)
outcome [14]: inactive
Potency [15]: 2.51 µM (active)
max response [16]: -4.75%
outcome [17]: inactive

CN(C)[C@@H]1C(=O)C(C(N)=O)=C(O)[C@@]2(O)C(=O)C3=C(O)c4c(O)ccc(Cl)c4[C@@](C)(O)C3C[C@@H]12 (stereo not given in full)
activation [18]: 4.51%

CNc1ccc2oc(C[C@H]3O[C@@]4(CC[C@H]3C)O[C@H](C(C)C(=O)c3ccc[nH]3)[C@H](C)C[C@H]4C)nc2c1C(=O)O (stereo not given in full)
Potency [19]: 13.9 µM (active)
Potency [20]: 31.2 µM (active)
